Results published in PubChem BioAssay AID1850 (Southern Research Specialized Biocontainment Screening …, 2009).
Screen size: about 310,000 compounds; about 1,000 (0.32%) were called active. These entries were drawn from the full list. Entries with a potency or affinity are not part of this list. Unmarked numbers belong to inactive results. The rule behind the calls is not given here.

Assay: Inhibition of PhoP regulon, Salmonella typhi GFP reporter cells, confirmation, 4 h (AID 1850);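 note: 0% = induced wells with vehicle and 100% = uninduced wells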
Details: Salmonella Typhi PhoP-promoter GFP reporter, fluorescence, at 50 µM, active compounds read high

Row | SMILES | inhibition [%]
1 | Cc1cccc(Cl)c1OCCN1CCCC1 | -6.23
2 | O=C(NCCN1CCOCC1)/C(=C/c1ccc(Cl)cc1)NC(=O)c1ccccc1 | 0.05
3 | COc1cc(CCC(=O)OCC(=O)Nc2ccc(C)cc2Cl)cc(OC)c1OC | -0.48
4 | Cc1ccc(S(=O)(=O)Nc2nncs2)cc1 | -8.26
5 | CC(CCN1CCN=C1Nc1ccccc1)c1ccccc1 (stereo not given) | 0.31
6 | COc1ccccc1CNC(=O)CCC(=O)N1C[C@H]2C[C@@H](C1)c1cccc(=O)n1C2 | 0.48
7 | CCOCC(=O)Nc1nnc(SCCOC)s1 | -8.99
8 | O=C(CC(n1cncn1)C(Cl)(Cl)Cl)c1ccc([N+](=O)[O-])cc1 (stereo not given) | -2.18
9 | CC(=O)NC(CC(=O)c1ccc([N+](=O)[O-])cc1)C(Cl)(Cl)Cl (stereo not given) | -10.7
10 | O=C(CSC1=NC(=O)C(c2ccccc2)C(=O)N1)Nc1ccccc1[N+](=O)[O-] (stereo not given) | 0.46
11 | Cc1ccccc1-n1ncc2c1CC(C)(C)CC2NC(=O)C1CCC1 (stereo not given) | 6.32
12 | N/C(=N\OC(=O)COc1ccc2ccccc2c1)c1cccnc1 | -4.96
13 | N/C(=N\OC(=O)c1ccc(Cl)cc1)c1cccnc1 | 8.82
14 | N/C(=N\OC(=O)c1ccccc1)c1cccnc1 | -1.82
15 | N/C(=N\OS(=O)(=O)c1ccc2ccccc2c1)c1ccncc1 | 9.71
16 | N/C(=N\OS(=O)(=O)c1ccc(Cl)cc1)c1ccncc1 | -3.25
17 | N/C(=N\OS(=O)(=O)c1ccccc1)c1ccncc1 | 6.44
18 | O=C(COC(=O)c1ccc([N+](=O)[O-])o1)Nc1cccc(S(=O)(=O)N2CCCCC2)c1 | 9.11
19 | CC(=O)N(C)c1ccc(NS(=O)(=O)c2cc(Cl)ccc2Cl)cc1 | -11.6
20 | CCOC(=O)C1C(=O)C=C(c2cccs2)CC1c1ccccc1C (stereo not given) | -6.96
21 | CCCCOc1ccc(C(=O)N2CC(C)OC(C)C2)cc1 (stereo not given) | -8.56
22 | CC1CN(C)C(C)CC1OC(=O)C(c1ccccc1)c1ccccc1 (stereo not given) | -11.9
23 | Cc1ccc(N2OC3C(=O)NC(=O)C3C2c2ccco2)cc1 (stereo not given) | -16
24 | COc1ccc(NCc2nn(CC(=O)c3ccc(Br)cc3)c3[n+]2CCCCC3)cc1 | 8.75
25 | COc1ccc(C(=O)Cn2nc(CNc3ccc(Br)cc3)[n+]3c2CCCCC3)cc1 | 1.1
26 | O=C(Cn1nc(CNc2ccc(Cl)cc2)[n+]2c1CCCCC2)c1ccccc1 | -5.48
27 | Cc1ccc(C(C)C)c(OCc2nn(CC(=O)c3ccc(Cl)cc3)c3[n+]2CCCCC3)c1 | -26.5

Row | SMILES | inhibition [%]
28 | COC(=O)CNC(c1ccccc1)c1cc(Cl)ccc1NC(=O)c1cccc(Cl)c1 (stereo not given) | -1.38
29 | CCCCOc1ccc(Cc2cnc(N)nc2N)cc1 | -18.3
30 | COCc1cnc(C)nc1N | -2.28
31 | COc1ccccc1OCc1nc2ccccc2n1C | -1.73
32 | O=C(NNC(=O)C(c1ccccc1)c1ccccc1)c1cccs1 | -3.78
33 | CN1CCN(c2ccc(NC(=O)c3ccc(Br)o3)cc2)CC1 | -0.39
34 | CN1CCN(c2ccc(NC(=O)c3ccc(-c4ccc(Cl)cc4)o3)cc2)CC1 | 14.7
35 | Cc1ccc(NC(=O)CSc2nnc(CNC(=O)c3ccco3)o2)cc1Cl | -4.93
36 | CCCCC(=O)NNC(=S)NC(=O)c1ccc(C)cc1 | 12.1
37 | CCCCC(=O)NC(=S)NNC(=O)CCc1ccccc1 | -4.48
38 | CCCCCC(=O)NNC(=S)NC(=O)c1ccc([N+](=O)[O-])cc1 | -13
39 | CCCCC(=O)NC(=S)NNC(=O)CC#N | 15.9
40 | CCCCCCCC(=O)NNC(=O)CCC(=O)O | -4.06
41 | CCCCC(=O)NNC(=S)NC(=O)C(c1ccccc1)c1ccccc1 | -0.63
42 | CCCCC(=O)NC(=S)Nc1cccc(NC(=O)CC)c1 | -1.01
43 | CCCCCC(=O)NC(=S)NC1C2CC3CC(C2)CC1C3 (stereo not given) | 14.6
44 | O=C(CNc1cccc(S(=O)(=O)N2CCOCC2)c1)N1CCc2ccccc21 | -12.4
45 | Cc1cc(-n2c(=S)sc3c(=O)n(-c4ccc(F)cc4)c(SCC(=O)O)nc32)ccc1Cl | 2.23
46 | CN(c1ccccc1)S(=O)(=O)c1ccc(NC(=O)c2ccc(F)cc2)cc1 | -3.04
47 | Cc1cc(OCC(=O)Nc2ccc(OCc3ccccc3)cc2)nc(C(C)C)n1 | -4.55
48 | O=C(CCn1cnc(-c2ccccc2)c1-c1ccccc1)N/N=C/c1ccccc1O | -2.92
49 | COc1cccc(-c2ccc(SCC(=O)NC3CCCC3)nn2)c1 | -7.47
50 | CCN1CCN(C(=O)CCS(=O)(=O)c2cc3c(cc2Cl)NC(=O)CO3)CC1 | 12.4
51 | CCn1c(C)cc(/C=C2/SC(=S)N(CC(=O)O)C2=O)c1C | 6.61
52 | O=C(Oc1cccc(NC(=O)c2ccco2)c1)c1cccc(S(=O)(=O)N2CCCCC2)c1 | 2.38
53 | Cn1c(=N)n(CC(=O)c2ccc(Br)s2)c2ccccc21 | -0.89
54 | CCN(CC)CCn1c(=N)n(CC(=O)c2ccc(Br)s2)c2ccccc21 | 14.1

Row | SMILES | inhibition [%]
55 | CCn1c(=N)n(CC(=O)c2ccc(Br)s2)c2ccccc21 | 11.2
56 | N=c1n(CC(=O)c2cccs2)c2ccccc2n1Cc1ccccc1 | 11.7
57 | CCc1cc(CNC(=O)C2CCC(=O)N(CCc3ccc(OC)cc3)C2)on1 (stereo not given) | -3.38
58 | CCOC(=O)C1=C(c2ccccc2)Nc2ncnn2C1c1ccc(C(=O)O)cc1 (stereo not given) | -0.92
59 | CCOC(=O)C1=C(c2ccccc2)NC(N)=NC1c1ccc(OCc2ccc(Cl)cc2)c(OC)c1 (stereo not given) | 0.34
60 | Cc1ccc(SCc2cc(=O)[nH]c(N3CCOCC3)n2)cc1 | 4.21
61 | C#CCOCCOCCOCCNc1nc(N2CCN(C(=O)CCCCCCCCCCNC(=O)[C@@H](CCSC)n3cc(CCO)nn3)CC2)nc(N2CCN(C(=O)CCCCCCCCCCNC(=O)[C@H](CCCN=C(N)N)n3cc(C[C@@H](C)CC)nn3)CC2)n1 | -10.5
62 | C#CCOCCOCCOCCNc1nc(N2CCN(C(=O)CCCCCCCCCCNC(=O)[C@H](CCCCN)n3cc(C[C@@H](C)CC)nn3)CC2)nc(N2CCN(C(=O)CCCCCCCCCCNC(=O)[C@@H]([C@H](C)O)n3cc(C)nn3)CC2)n1 | 51.8
63 | C#CCOCCOCCOCCNc1nc(N2CCN(C(=O)CCCCCCCCCCNC(=O)[C@H](CCCCN)n3cc(CCCC(=O)O)nn3)CC2)nc(N2CCN(C(=O)CCCCCCCCCCNC(=O)[C@H](CCCCN)n3cc(CCCC(=O)O)nn3)CC2)n1 | 0.23
64 | C#CCOCCOCCOCCNc1nc(N2CCN(C(=O)CCCCCCCCCCNC(=O)[C@H](CCCCN)n3cc(C)nn3)CC2)nc(N2CCN(C(=O)CCCCCCCCCCNC(=O)[C@H](CCCCN)n3cc(CCCC(=O)O)nn3)CC2)n1 | -29.8
65 | C#CCOCCOCCOCCNc1nc(N2CCN(C(=O)CCCCCCCCCCNC(=O)[C@H](CCCCN)n3cc(CCCC(=O)O)nn3)CC2)nc(N2CCN(C(=O)CCCCCCCCCCNC(=O)[C@H](CCCN=C(N)N)n3cc(C[C@@H](C)CC)nn3)CC2)n1 | 13.7
66 | C#CCOCCOCCOCCNc1nc(N2CCN(C(=O)CCCCCCCCCCNC(=O)[C@H](CCCCN)n3cc(CCO)nn3)CC2)nc(N2CCN(C(=O)CCCCCCCCCCNC(=O)[C@H](CCCCN)n3cc(CCCC(=O)O)nn3)CC2)n1 | -30.2
67 | C#CCOCCOCCOCCNc1nc(N2CCN(C(=O)CCCCCCCCCCNC(=O)Cn3cc(C[C@@H](C)O)nn3)CC2)nc(N2CCN(C(=O)CCCCCCCCCCNC(=O)[C@H](CCCN=C(N)N)n3cc(C[C@@H](C)CC)nn3)CC2)n1 | 25.7
68 | COc1ccccc1/C=N/NC(=O)c1nnn(-c2nonc2N)c1CSC1=NCCS1 | -3.46
69 | COc1cc(/C=C/C(=O)Nc2ccncc2)cc(OC)c1OC | 9.98
70 | Cc1nn(-c2ccccc2)c(N2CCCC2)c1/C=N/NC(=O)c1cc(-c2cccs2)nc2ccccc12 | -12.2
71 | CCOC(=O)C1(CCCc2ccccc2)CCN(C(=O)CCN2CCCCC2=O)CC1 | -9.1
72 | O=C(c1ccc(COc2ccccc2Cl)o1)N1N=C(C(F)F)CC1(O)C(F)F (stereo not given) | -0.36
73 | Cc1ccc(C(O)P(=O)(Oc2ccccc2)Oc2ccccc2)cc1 (stereo not given) | -35.5
74 | COc1ccc(NC(=O)CCN2C(=O)C3CC=C(Cl)CC3C2=O)cc1 (stereo not given) | -3.04
75 | C#CCOCCOCCOCCNc1nc(N2CCN(C(=O)CCCCCCCCCCNC(=O)[C@@H](CCC(=O)O)n3cc(CCCCCN)nn3)CC2)nc(N2CCN(C(=O)CCCCCCCCCCNC(=O)[C@H](CO)n3cc(CCCCCN)nn3)CC2)n1 | -6.21
76 | C#CCOCCOCCOCCNc1nc(N2CCN(C(=O)CCCCCCCCCCNC(=O)[C@@H](CCC(=O)O)n3cc(CCCCCN)nn3)CC2)nc(N2CCN(C(=O)CCCCCCCCCCNC(=O)[C@H](CO)n3cc(CCCSC)nn3)CC2)n1 | -11.4
77 | C#CCOCCOCCOCCNc1nc(N2CCN(C(=O)CCCCCCCCCCNC(=O)[C@@H](CCC(=O)O)n3cc(CCCCCN)nn3)CC2)nc(N2CCN(C(=O)CCCCCCCCCCNC(=O)[C@H](CCCCN)n3cc(C[C@@H](C)CC)nn3)CC2)n1 | -7.23
78 | C#CCOCCOCCOCCNc1nc(N2CCN(C(=O)CCCCCCCCCCNC(=O)[C@H](CO)n3cc(CCCSC)nn3)CC2)nc(N2CCN(C(=O)CCCCCCCCCCNC(=O)[C@H](CCCN=C(N)N)n3cc(C[C@@H](C)CC)nn3)CC2)n1 | 25.4
79 | C#CCOCCOCCOCCNc1nc(N2CCN(C(=O)CCCCCCCCCCNC(=O)Cn3cc(C[C@@H](C)O)nn3)CC2)nc(N2CCN(C(=O)CCCCCCCCCCNC(=O)[C@H](CCCCN)n3cc(C[C@@H](C)CC)nn3)CC2)n1 | 14.8
80 | C#CCOCCOCCOCCNc1nc(N2CCN(C(=O)CCCCCCCCCCNC(=O)[C@H](CO)n3cc(CCCSC)nn3)CC2)nc(N2CCN(C(=O)CCCCCCCCCCNC(=O)[C@H](CCCCN)n3cc(C[C@@H](C)CC)nn3)CC2)n1 | -5.02
